# Experimental data from ChEMBL document CHEMBL4513216, “Probing the Open Global Health Chemical Diversity Library for Multistage-Active Starting Points for Next-Generation Antimalarials” (ACS Infect Dis, 2020).
# The campaign covered roughly 69,000 compounds. About 8,600 (12%) showed an effect of 50% or more. This excerpt belongs to a sample that is enriched for strong results.
# Test system: Plasmodium berghei
# Assay: Screen against P. berghei liver stage (PbLuc), transformed with Luciferase, at 10uM
# Type: functional, HepG2
# Details: tested at 10 uM
row,Compound,INHIBITION
1,O=C(CC1=CCCCC1)N1CCC(Cn2cc(CCO)nn2)CC1,58.5%
2,Cn1cccc1CN1CCC2(CC1)CN(c1ccccc1)C(=O)CO2,-19.5%
3,CC(=O)N1CCO[C@@H]2CN(C(=O)c3ccc4ccccc4c3)CC[C@@H]2C1,-57.1%
4,Cc1cnc(CCNc2cccc(CC3CCCNC3)n2)s1 (stereo unspecified),41.5%
5,Cc1nc(NC2(CN3CCCCC3)CCCCC2)c2cnn(C)c2n1,40.5%
6,O=C(NCCn1cccc1)C1CCCOC1 (stereo unspecified),39.8%
7,Cc1cnn(CCNCC(=O)N2CCN(c3ncccn3)CC2)c1,25.1%
8,Cc1c(CN2CCC(C(=O)O)(n3ccnc3)CC2)oc2ccccc12,15.1%
9,O=C(CCCNc1ncccn1)Nc1cc(C(F)(F)F)c[nH]c1=O,29.15%
10,O=C(NCCc1ccccn1)Nc1cc(C(F)(F)F)c[nH]c1=O,1.62%
11,O=C(Cc1cccs1)N1Cc2nc(COCC3CC3)oc2C1,18.6%
12,O=C(c1cccc(Oc2ccccc2)c1)N1CCCC(O)(CO)CC1 (stereo unspecified),16.1%
13,c1ccc(OCCN2CCCCC2Cn2cncn2)cc1 (stereo unspecified),40.9%
14,O=C(NCCCO)C1(CC2CC(c3ccc(F)cc3)=NO2)CCOCC1 (stereo unspecified),36%
15,CCOc1cc(/C=C/c2ncc(C(=O)O)s2)cc(Br)c1O,-13.3%
16,CCCNC(=O)CCNC1CSCCc2ccccc21 (stereo unspecified),76.9%
17,Cc1c(COc2ccccc2)cccc1NC(=O)N1CC[C@H](O)C1,26.9%
18,CCc1nc(NC(=O)Cc2csc(-c3nnc[nH]3)n2)sc1C,55.4%
19,Cn1cccc1C(=O)N1C[C@@H]2C[C@@H](c3nnc(C4CC4)o3)O[C@@H]2C1,43.9%
20,COc1cc(CN(Cc2ccccn2)CC(C)C)cc2c1OCO2,36.2%
21,COc1ccc(N(c2ccc(OC)cc2)c2ccc(C(=O)O)s2)cc1,69.3%
22,CNS(=O)(=O)c1ccc(CN(C)Cc2nc3ccc(F)cc3[nH]2)cc1,29%

row,Compound,INHIBITION
1,CC(Nc1ncnc2c1CCNCC2)c1nc2c(s1)CCCC2 (stereo unspecified),1.98%
2,OCCOc1cc(F)ccc1NCc1cccc(F)c1F,54.5%
3,Cc1ccc(OCc2nc(CNCC3CN(C)CCO3)cs2)cc1 (stereo unspecified),-45.6%
4,CCN1C(=O)C2(CCOCC2)c2cc(NC(=O)c3cnccn3)ccc21,-28.8%
5,CNC(=O)C1(N2CCC[C@H]2C(=O)NC2CCCCC2)CCOCC1,-1.36%
6,CS(=O)(=O)N[C@@H]1CCO[C@]2(CCN(CC3CCOCC3)C2)C1,-33.9%
7,Cc1ccccc1S(=O)(=O)N(C)[C@@H]1CC[C@@H](n2ccnc2C)[C@@H]1O,38.15%
8,CCCn1ccnc1CN1CCCC(CC)(CO)C1 (stereo unspecified),0.348%
9,CCCN(CCO)C(=O)C1CCC(=O)N(CCc2ccc(Cl)cc2)C1 (stereo unspecified),-39.9%
10,N#Cc1ccc(S(=O)(=O)NC(=O)COc2ccc3c(c2)CCC3)cc1,29.25%
11,Cc1nc(CN2C(=O)COC3(CCN(Cc4ccsc4)CC3)C2C)cs1 (stereo unspecified),38.2%
12,CN1CC(=O)N(c2ccccc2)CC12CCN(Cc1nccn1C)C2 (stereo unspecified),7.31%
13,CNC(=O)N1CCN(C(=O)N(C)C)CC2(CC(=O)N(C)C2)C1 (stereo unspecified),26.3%
14,CC(=O)N1CCCCC1c1nc(N)ncc1-c1ccccc1 (stereo unspecified),38.1%
15,CCCS(=O)(=O)N1Cc2nccn2CC(CN(C)C)C1 (stereo unspecified),-57.5%
16,Cc1cc(-n2cccn2)ccc1CN1CCOCC(CN(C)C)C1 (stereo unspecified),62.2%
17,Cc1noc(C2CCN(C(=O)c3cc(Cl)c(Cl)n3C)CC2)n1,16.6%
18,c1cnn(CCNCc2cnc(N3CCCC3)nc2)c1,-1.04%
19,CC(C)NC(=O)N1CCN(C(=O)C(C)C)CC2(CC(=O)N(C)C2)C1 (stereo unspecified),22.2%
20,O=C(c1ccc(-c2ccsc2)nc1)N1CCCN(C2CCCCC2)CC1,14.4%
21,CN(C)C(=O)Cc1ccc(NC(=O)NC2CCCC2)cc1,-36.6%
22,Cc1nc(NC(=O)OC(C)(C)C)sc1C(N)=O,-0.514%

row,Compound,INHIBITION
1,COc1ccc(C(=O)N2CC(=O)N(C3CCC3)CC(O)C2)c(OC)c1 (stereo unspecified),13.9%
2,Clc1ccc2cccnc2c1CN1CCCC(Cn2cncn2)C1 (stereo unspecified),22.9%
3,O=C1[C@H]2CN(Cc3ccccc3)C[C@H]2CN1CCN1CCCC1,-55.3%
4,COCCN(Cc1cnn(C)c1)CC1CCN(C(C)C)CC1,33.7%
5,CC(C)CCC1=NC2(CCN(C(=O)CN3CCCC3=O)CC2)C(=O)N1,82.4%
6,CCCNc1ncc(CN2CCOC(Cc3cccc(F)c3)C2)cn1 (stereo unspecified),-45%
7,CCCNC(=O)C1CCN(Cc2csc(C(C)C)n2)CC1,42%
8,Cc1nc(=O)c(CC(=O)N2C[C@@H]3CC[C@H]2CN(C(=O)N(C)C)C3)c(C)[nH]1,0.547%
9,CCOc1nnc(CN(C)C2CCCN(c3ccc(C)nn3)C2)s1 (stereo unspecified),46.7%
10,CN(Cc1cnn(C)c1)S(=O)(=O)N1CCCC1c1ccco1 (stereo unspecified),52.2%
11,Cc1ccc(CCC(=O)N2CCCC(c3cc(C(N)=O)[nH]n3)C2)cc1 (stereo unspecified),48.1%
12,Oc1ccc(-c2c(-c3ccccc3)ncn2C2CCNC2)cc1 (stereo unspecified),54.5%
13,O=C(NCc1cccnc1-n1cncn1)c1cc(Cl)ccn1,38.5%
14,Cc1[nH]ccc1C(=O)NCc1ncoc1C,-17.3%
15,CC(Oc1cc(Cl)cc(Cl)c1)C(=O)NCCC(=O)N(C)C (stereo unspecified),30.7%
16,CC(C)c1csc(C2CCCN(C(=O)c3ccc(=O)n(C)n3)C2)n1 (stereo unspecified),-7.48%
17,CN(C)CCN1CCC2(CCCN(Cc3cccn3C)C2)C1=O (stereo unspecified),33.1%
18,COc1cc(F)cc2sc(NC(=O)COCC3CCCO3)nc12 (stereo unspecified),16.1%
19,COCC(=O)N1CCN(C(=O)c2scnc2C)CC1,21.3%
20,CN1CCCC1(CCCc1cccnc1)C(=O)NCc1nccn1C (stereo unspecified),15.5%
21,COc1ccccc1C(=O)N1CC(=O)N(Cc2ccco2)CC(O)C1 (stereo unspecified),26.8%
22,Cc1ccc([C@]2(O)CC[C@H]3CN(Cc4ccncc4)C[C@H]32)nc1,66.4%

row,Compound,INHIBITION
1,Cc1cnc2c(S(=O)(=O)NCC3CCOC3)cccc2c1 (stereo unspecified),3.15%
2,Cc1occc1C(=O)N1CCC2(CCN(Cc3cccs3)C2)CC1,-33.9%
3,CCc1noc(CNC2CCCN(Cc3noc(C4CC4)n3)C2)n1 (stereo unspecified),-6.14%
4,CCn1ncc(Cn2cc(Cl)c(N)n2)c1C,51.5%
5,O=C(Cc1n[nH]c(-c2cncc(Br)c2)n1)NCc1ccncc1,29.4%
6,CC(C)(C)n1ncc2c1CCCC2NCc1cccc2c1OCCO2 (stereo unspecified),35.9%
7,Cn1ccnc1CC1CCCN(C(=O)NCCOc2cccnc2)C1 (stereo unspecified),44.5%
8,CCc1nccn1C1CCCN(C(=O)CCCc2ccccn2)C1 (stereo unspecified),-6.14%
9,CCOCCN1CCN(Cc2nc(CC(C)C)no2)CC1,53.575%
10,CC(C)CCC1=NC2(CCN(C(=O)N3CCN(C)CC3)CC2)C(=O)N1,-23.5%
11,CC(CNC(=O)c1ccc(Cl)cc1F)N1CCCC1 (stereo unspecified),51.4%
12,CCNc1cc2c(nn1)CCN(C(=O)c1cccnc1N(C)C)C2,17.05%
13,Cc1ccccc1C1(CNC(=O)NCCc2nnc3n2CCC3)CC1,-25.3%
14,CC(C)(C)Nc1c(C2CCCN(C(=O)C3CC3)C2)nc2ccccn12 (stereo unspecified),14.05%
15,Cn1cc(N2C(=O)CC[C@@H]3[C@H]2CCN3Cc2nccs2)cn1,22.4%
16,Cc1nc(Nc2ncc(C)s2)cc(C2CCCN2S(C)(=O)=O)n1 (stereo unspecified),50.8%
17,O=C([C@@H]1COC[C@H]2CN(CC3CCCC3)C[C@H]21)N1CCOCC1,65.9%
18,Cn1ccc(C(=O)NCC2(O)CCN(c3cnccn3)C2)n1 (stereo unspecified),16.95%
19,COCCN1CCCc2sc(C(=O)NCC3CCCO3)nc21 (stereo unspecified),-50.8%
20,Cc1ncncc1C(=O)NCCN1CCC(C)CC1,-51.6%
21,CSCC[C@H]1CN2CCC[C@H]2CN1Cc1coc2ccc(C)cc2c1=O,43.6%
22,CCC(=O)N1CCC(c2ncncc2C)CC1,21.1%

row,Compound,INHIBITION
1,COCCN(C)C[C@@H]1CN(C(=O)C(C)(C)c2ccccc2)C[C@@H]1CO,60.6%
2,COCc1nnc(C(=O)N2CC(N3CCCCC3)C2)o1,10.6%
3,CC(C)Oc1ccc(C(=O)NCc2ccnc(N3CCCC3)c2)cn1,79.9%
4,Cn1cc(CCC(=O)N2CCN(Cc3ccncc3)CC2)cn1,27.1%
5,Clc1ccccc1-c1cc(CNc2ncnc3c2CCNCC3)no1,88.2%
6,Cc1csc(CCNC(=O)Nc2cc(C(F)(F)F)c[nH]c2=O)n1,22%
7,O=C(NCc1ccco1)[C@@]12CCO[C@@H]1CCN(c1ncccn1)C2,27.6%
8,COc1ccc(C(=O)N2CCC(Nc3cccnn3)CC2)c(F)c1,-32%
9,N#CCCN(C(=O)CN1CCCC1C1CCCCC1)c1ccccc1 (stereo unspecified),5.14%
10,CN1CCN(Cc2cn3c(n2)CN(Cc2ccccn2)CC3)CC1,24.9%
11,CC1CN(S(=O)(=O)c2ccc(C(=O)NCC(F)F)cc2)CCCO1 (stereo unspecified),49.2%
12,O=C1C(N2CCOCC2)CCCN1Cc1cccc(C(F)(F)F)c1 (stereo unspecified),50.8%
13,O=C(O)c1ccccc1-c1ccc(CN2CCCC(O)C2)cc1 (stereo unspecified),48.6%
14,Cc1cnn(C2CCCN(C(=O)CCCn3ccnc3C)C2)c1 (stereo unspecified),9.54%
15,CC(NCCCN1CCCN(C)CC1)C(C)(C)C (stereo unspecified),26%
16,CNC(=O)N1CC[C@@H]2CN(CCc3cccc(OC)c3)S(=O)(=O)[C@@H]2CC1,8.31%
17,CCSCCC(C)N(C)C(=O)c1cc(C)no1 (stereo unspecified),55.2%
18,CCCc1noc(CCCC(=O)N2CCCC2c2cnn(C)c2)n1 (stereo unspecified),64.7%
